According to PubChem BioAssay AID1159580 (chemical genetic matrix, 2015):
Values joined by “and” are separate entries in the source; they are usually repeats but may differ in a detail not shown here. Identical values can stand only once. Hit rate of the full screen: of about 5,500 compounds, about 2,000 (36%) were called active. Another 18% or so got no clear call; they are omitted. Rule as the data show it: active = normalized growth mostly below about 0.91 (no sharp cut-off); inconclusive = no clear call, values can overlap the other calls; inactive = mostly above about 0.92. The list shows a part of the results.

Test: chemical genetic growth profiling, strain panel (AID 1159580);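 also: tested at 20 µM; growth read once vehicle control cultures reached saturation at 30 °C; 1 = growth at the plate median or of vehicle wells; lower values mean less growth of the strain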
Details: growth OD

Measured: normalized growth

O=C(O)c1cc(=O)c2ccccc2[nH]1
inactive: S. cerevisiae deletion strains, locus YJR075W, strain HOC1, active compounds read low 0.999 | S. cerevisiae deletion strains, locus YKL009W, strain mrt4, active compounds read low 1.01 | S. cerevisiae deletion strains, locus YKL068W, active compounds read low 0.991 | S. cerevisiae deletion strains, locus YKL085W, strain MDH1 (second series), active compounds read low 0.998 | S. cerevisiae deletion strains, locus YKL085W, strain MDH1, active compounds read low 0.998 | S. cerevisiae deletion strains, locus YKL160W, strain elf1, active compounds read low 0.993 | S. cerevisiae deletion strains, locus YKL190W, strain CNB1, active compounds read low 1 | S. cerevisiae deletion strains, locus YKR001C, strain vps1, active compounds read low 1.01 | S. cerevisiae deletion strains, locus YKR026C, strain gcn3, active compounds read low 0.98 | S. cerevisiae deletion strains, locus YKR091W, strain srl3, active compounds read low 0.993 | S. cerevisiae deletion strains, locus YLL001W, strain dnm1, active compounds read low 0.991 | S. cerevisiae deletion strains, locus YLL026W, active compounds read low 0.994 | S. cerevisiae deletion strains, locus YLL041C, strain sdh2, active compounds read low 0.98 | S. cerevisiae deletion strains, locus YLR027C, strain aat2, active compounds read low 0.989 | S. cerevisiae deletion strains, locus YLR039C, strain RIC1, active compounds read low 1.01 | S. cerevisiae deletion strains, locus YLR058C, strain SHM2, active compounds read low 0.972 | S. cerevisiae deletion strains, locus YLR102C, strain apc9, active compounds read low 1 | S. cerevisiae deletion strains, locus YLR113W, strain HOG1, active compounds read low 1.01 | S. cerevisiae deletion strains, locus YLR221C, strain rsa3, active compounds read low 0.973 | S. cerevisiae deletion strains, locus YLR258W, strain gsy2, active compounds read low 0.98 | S. cerevisiae deletion strains, locus YLR262C, strain YPT6 (second series), active compounds read low 1.04 | S. cerevisiae deletion strains, locus YLR262C, strain YPT6, active compounds read low 1 | S. cerevisiae deletion strains, locus YLR268W, strain sec22, active compounds read low 1.01 | S. cerevisiae deletion strains, locus YLR320W, strain mms22, active compounds read low 0.977 | S. cerevisiae deletion strains, locus YLR330W, strain CHS5, active compounds read low 0.989 | S. cerevisiae deletion strains, locus YLR342W, strain FKS1 (second series), active compounds read low 1.01 | S. cerevisiae deletion strains, locus YLR342W, strain FKS1, active compounds read low 0.986 | S. cerevisiae deletion strains, locus YLR357W, strain rsc2, active compounds read low 0.936 | S. cerevisiae deletion strains, locus YLR370C, strain arc18, active compounds read low 0.987 | S. cerevisiae deletion strains, locus YLR371W, strain rom2, active compounds read low 0.986 | S. cerevisiae deletion strains, locus YLR384C, strain iki3, active compounds read low 0.942 | S. cerevisiae deletion strains, locus YLR418C, strain cdc73, active compounds read low 1.05 | S. cerevisiae deletion strains, locus YML016C, strain PPZ1, active compounds read low 0.984 | S. cerevisiae deletion strains, locus YML032C, strain rad52, active compounds read low 0.976 | S. cerevisiae deletion strains, locus YML120C, strain ndi1, active compounds read low 0.99 | S. cerevisiae deletion strains, locus YML124C, strain tub3, active compounds read low 0.992 | S. cerevisiae deletion strains, locus YMR058W, strain fet3, active compounds read low 0.99 | S. cerevisiae deletion strains, locus YMR078C, strain ctf18, active compounds read low 0.984 | S. cerevisiae deletion strains, locus YMR125W, strain sto1, active compounds read low 0.972 | S. cerevisiae deletion strains, locus YMR129W, active compounds read low 1 | S. cerevisiae deletion strains, locus YMR205C, strain PFK2, active compounds read low 0.986 | S. cerevisiae deletion strains, locus YMR223W, strain ubp8, active compounds read low 0.985 | S. cerevisiae deletion strains, locus YMR231W, strain pep5, active compounds read low 0.973 | S. cerevisiae deletion strains, locus YMR263W, strain SAP30, active compounds read low 0.988 and 0.996 | S. cerevisiae deletion strains, locus YMR307W, strain GAS1, active compounds read low 1.09 | S. cerevisiae deletion strains, locus YNL067W, strain RPL9B, active compounds read low 0.998 | S. cerevisiae deletion strains, locus YNL071W, strain lat1, active compounds read low 1.01 | S. cerevisiae deletion strains, locus YNL128W, strain TEP1, active compounds read low 0.963 | S. cerevisiae deletion strains, locus YNL153C, strain GIM3, active compounds read low 1 and 1.01 | S. cerevisiae deletion strains, locus YNL175C, strain NOP13, active compounds read low 0.978 | S. cerevisiae deletion strains, locus YNL183C, strain NPR1, active compounds read low 0.893 | S. cerevisiae deletion strains, locus YNL197C, strain WHI3, active compounds read low 0.981 | S. cerevisiae deletion strains, locus YNL209W, strain ssb2, active compounds read low 0.989 | S. cerevisiae deletion strains, locus YNL224C, strain SQS1, active compounds read low 0.989 | S. cerevisiae deletion strains, locus YNL233W, strain BNI4, active compounds read low 0.993 | S. cerevisiae deletion strains, locus YNL248C, strain rpa49, active compounds read low 0.987 | S. cerevisiae deletion strains, locus YNL250W, strain rad50, active compounds read low 0.976 | S. cerevisiae deletion strains, locus YNL271C, strain bni1, active compounds read low 0.997 | S. cerevisiae deletion strains, locus YNL298W, strain CLA4, active compounds read low 1 | S. cerevisiae deletion strains, locus YNL307C, strain MCK1, active compounds read low 0.998 | S. cerevisiae deletion strains, locus YNL322C, strain KRE1 (second series), active compounds read low 0.975 | S. cerevisiae deletion strains, locus YNL322C, strain KRE1, active compounds read low 0.991 and 1 | S. cerevisiae deletion strains, locus YNR049C, strain mso1, active compounds read low 0.983 | S. cerevisiae deletion strains, locus YNR052C, strain pop2, active compounds read low 1 | S. cerevisiae deletion strains, locus YOL006C, strain TOP1, active compounds read low 1 | S. cerevisiae deletion strains, locus YOL012C, strain htz1 1.51 | S. cerevisiae deletion strains, locus YOL147C, strain pex11, active compounds read low 0.999 | S. cerevisiae deletion strains, locus YOR001W, strain rrp6, active compounds read low 0.954 | S. cerevisiae deletion strains, locus YOR061W, strain CKA2, active compounds read low 0.969 | S. cerevisiae deletion strains, locus YOR069W, strain VPS5, active compounds read low 0.995 | S. cerevisiae deletion strains, locus YOR070C, strain gyp1, active compounds read low 0.995 | S. cerevisiae deletion strains, locus YOR080W, strain dia2, active compounds read low 0.974 | S. cerevisiae deletion strains, locus YOR083W, strain WHI5 (second series), active compounds read low 1.02 | S. cerevisiae deletion strains, locus YOR083W, strain WHI5, active compounds read low 0.999 | S. cerevisiae deletion strains, locus YOR106W, strain vam3, active compounds read low 1.01 | S. cerevisiae deletion strains, locus YOR136W, strain idh2, active compounds read low 0.99 | S. cerevisiae deletion strains, locus YOR144C, strain elg1, active compounds read low 0.994 | S. cerevisiae deletion strains, locus YOR184W, strain ser1, active compounds read low 0.994 | S. cerevisiae deletion strains, locus YOR231W, strain MKK1, active compounds read low 0.988 | S. cerevisiae deletion strains, locus YOR265W, strain rbl2, active compounds read low 1 | S. cerevisiae deletion strains, locus YOR270C, strain vph1, active compounds read low 1 | S. cerevisiae deletion strains, locus YOR290C, strain snf2, active compounds read low 0.986 | S. cerevisiae deletion strains, locus YOR316C, strain cot1, active compounds read low 0.983 | S. cerevisiae deletion strains, locus YPL051W, strain arl3, active compounds read low 0.997 | S. cerevisiae deletion strains, locus YPL055C, strain LGE1, active compounds read low 0.976 and 1.01 | S. cerevisiae deletion strains, locus YPL078C, strain atp4, active compounds read low 0.987 | S. cerevisiae deletion strains, locus YPL106C, strain sse1, active compounds read low 0.972 | S. cerevisiae deletion strains, locus YPL240C, strain hsp82, active compounds read low 0.982 | S. cerevisiae deletion strains, locus YPL241C, strain CIN2, active compounds read low 0.996 | S. cerevisiae deletion strains, locus YPL256C, strain CLN2, active compounds read low 0.954 | S. cerevisiae deletion strains, locus YPR119W, strain clb2, active compounds read low 0.99 | S. cerevisiae deletion strains, locus YPR141C, strain kar3, active compounds read low 0.977 | S. cerevisiae deletion strains, locus YPR163C, strain tif3, active compounds read low 0.997 | S. cerevisiae deletion strains, locus YPR167C, strain met16, active compounds read low 0.997 | S. cerevisiae deletion strains, strain wtn01, active compounds read low 0.992 | S. cerevisiae strains, strain wild type, active compounds read low 0.992
